Measurements: PubChem BioAssay (NCATS)
Values joined by “and” are separate entries in the source; they are usually repeats but may differ in a detail not shown here. Equal values may be shown once. Records with an inconclusive call do not appear. Some compounds were tested as several samples or in several runs, with calls that do not always agree. Active and inactive are the calls of the source. Calls come from the whole dose curve; as a rule, active = well fitted curve in the direction sought with a large enough effect; inconclusive = small, poorly fitted or top-dose-only effect, or another doubt; inactive = no such curve, though single readings can be large; an effect the other way counts as inactive or inconclusive.

Columns and labels:
[1] = tested on: MKL-2; assay: qHTS assay to identify novel small-molecules to repurpose for Merkel cell carcinoma treatment (AID 1296009); settings: MCC and control cell lines, CellTiter-Glo viability, 72 h; series mostly up to 46 µM; note: nearly all actives have a fitted effect of over 60% in size
Procedure, shortened: (§1)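 Cells were treated for 72 hr at 37 degree celsius with compounds in 8- or 11-point dose response. Viability was read by CellTiter-Glo luminescence, normalized to no-cell (cytotoxicity) and DMSO controls.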

[2] = tested on: UISO; assay: as above; settings: MCC and control cell lines, CellTiter-Glo viability, 72 h; series mostly up to 46 µM
Procedure, shortened: as §1

[3] = tested on: WaGa; assay: as above; settings: MCC and control cell lines, CellTiter-Glo viability, 72 h; series mostly up to 46 µM
Procedure, shortened: as §1

[4] = tested on: HeLa; assay: Primary qHTS to identify gynecologic anti-cancer compounds using libraries of approved drugs and bioactive compounds (AID 1345084); settings: Gynecologic cancer cell panel viability, ATPlite luminescence, 48 h; series mostly up to 57.5 µM; note: nearly all actives have a fitted effect of over 55% in size
Procedure, shortened: (§2)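 48 h compound exposure at 37 C, 5% CO2; five-point qHTS. ATPlite luminescence readout of cell ATP.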

[5] = tested on: Hek293T; assay: as above; settings: Gynecologic cancer cell panel viability, ATPlite luminescence, 48 h, control line for the selectivity index; series mostly up to 57.5 µM
Procedure, shortened: as §2

[6] = tested on: JEG-3; assay: as above; settings: Gynecologic cancer cell panel viability, ATPlite luminescence, 48 h; series mostly up to 57.5 µM
Procedure, shortened: as §2

[7] = tested on: SKOV3; assay: as above; settings: Gynecologic cancer cell panel viability, ATPlite luminescence, 48 h; series mostly up to 57.5 µM
Procedure, shortened: as §2

[8] = qHTS assay to identify inhibitors of the type 1 interferon - major histocompatibility complex class I in skeletal muscle: Counter screen cell viability and HiBit confirmation (AID 1347412); settings: iHSKM muscle cells + IFN-b, HiBiT or CellTiter-Glo, 24 h; for activity change, negative = inhibition: at 45.9 µM (top of the series); for all read-outs here: nearly all actives have a fitted effect of over 60% in size
Procedure, shortened: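 Luminescence read-out: Nano-Glo HiBiT lytic signal from C-terminally HiBiT-tagged HLA-B in CRISPR-edited human myoblasts, plus CellTiter Glo ATP as viability counter screen. IFN-beta 4.0 ng/ml; 24 hrs treatment at 37 C, 5% CO2.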

[9] = tested on: MKL-1; assay: qHTS assay to identify novel small-molecules to repurpose for Merkel cell carcinoma treatment (AID 1296009); settings: MCC and control cell lines, CellTiter-Glo viability, 72 h; series mostly up to 46 µM; note: nearly all actives have a fitted effect of over 60% in size
Procedure, shortened: as §1

[10] = tested on: C33A; assay: Primary qHTS to identify gynecologic anti-cancer compounds using libraries of approved drugs and bioactive compounds (AID 1345084); settings: Gynecologic cancer cell panel viability, ATPlite luminescence, 48 h; series mostly up to 57.5 µM; note: nearly all actives have a fitted effect of over 55% in size
Procedure, shortened: as §2

[11] = tested on: CAOV3; assay: as above; settings: Gynecologic cancer cell panel viability, ATPlite luminescence, 48 h; series mostly up to 57.5 µM
Procedure, shortened: as §2

[12] = tested on: CASKI; assay: as above; settings: Gynecologic cancer cell panel viability, ATPlite luminescence, 48 h; series mostly up to 57.5 µM
Procedure, shortened: as §2

[13] = tested on: Es-2; assay: as above; settings: Gynecologic cancer cell panel viability, ATPlite luminescence, 48 h; series mostly up to 57.5 µM
Procedure, shortened: as §2

[14] = tested on: OV90; assay: as above; settings: Gynecologic cancer cell panel viability, ATPlite luminescence, 48 h; series mostly up to 57.5 µM
Procedure, shortened: as §2

[15] = tested on: PA-1; assay: as above; settings: Gynecologic cancer cell panel viability, ATPlite luminescence, 48 h; series mostly up to 57.5 µM
Procedure, shortened: as §2

[16] = tested on: Tov-21-G; assay: as above; settings: Gynecologic cancer cell panel viability, ATPlite luminescence, 48 h; series mostly up to 57.5 µM
Procedure, shortened: as §2

[17] = tested on: Tov112D; assay: as above; settings: Gynecologic cancer cell panel viability, ATPlite luminescence, 48 h; series mostly up to 57.5 µM
Procedure, shortened: as §2

[18] = Drug repurposing screens with cells derived from glioblastoma tumor samples (AID 1345199); settings: GBM patient neurospheres viability, ATP luminescence, 48 h; note: nearly all actives have a fitted effect of over 40% in size
Procedure, shortened: (§3)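 Four patient lines of CD133+ GBM neurospheres were screened at several concentrations; hits were retested in those lines plus three slower-growing GBM lines, using 48-hour treatment and ATP-based viability.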

[19] = tested on: astro; assay: as above; settings: viability, ATP luminescence, 48 h; series mostly up to 45.9 µM
Procedure, shortened: as §3

[20] = tested on: NIH3T3; assay: qHTS assay to identify novel small-molecules to repurpose for Merkel cell carcinoma treatment (AID 1296009); settings: MCC and control cell lines, CellTiter-Glo viability, 72 h; at 44.8 µM (top of the series) unless noted; note: nearly all actives have a fitted effect of over 60% in size
Procedure, shortened: as §1

[21] = at 45.9 µM (top of the series), tumour line B
[22] = at 45.9 µM (top of the series), tumour line D
[23] = at 46 µM (top of the series), tumour line A
[24] = at 46.1 µM (top of the series), tumour line C
% is set by controls: 0 for no effect and ±100 for the full control effect; potency is the fitted concentration of half-maximal effect.

O[C@@H](CNC[C@H](O)[C@H]1CCc2cc(F)ccc2O1)[C@@H]1CCc2cc(F)ccc2O1
active: Potency [1] 26.4 µM | Potency [2] 23.7 µM | Potency [7] 22.4 µM
inactive: Potency [3] | Potency [4] | Potency [5] | Potency [6] | activity change, negative = inhibition ([8]; HiBiT) 26% | activity change, negative = inhibition ([8]; Viability) -9.67%

CC(C)OC(=O)OCOP(=O)(CO[C@H](C)Cn1cnc2c(N)ncnc21)OCOC(=O)OC(C)C
inactive: Potency [9] | Potency [1] | Potency [3] | Potency [10] | Potency [11] | Potency [12] | Potency [13] | Potency [4] | Potency [5] | Potency [6] | Potency [14] | Potency [15] | Potency [7] | Potency [16] | Potency [17] | activity, negative = cell killing [18, 21] -7.36% | activity, negative = cell killing [18, 22] -12.2% | activity, negative = cell killing [18, 23] -9.04% | activity, negative = cell killing [18, 24] -6.09% | Potency [19]

CC(=O)Oc1ccccc1C(=O)Nc1ncc([N+](=O)[O-])s1
inactive and 16.8 µM (active): Potency [3]
active: Potency [19] 5.01 µM | Potency ([8]; HiBiT) 14 µM
inactive: Potency [9] | outcome [20] inactive [at 92 µM] | Potency [10] | Potency [11] | Potency [12] | Potency [6] | Potency [14] | Potency [16] | Potency [17] | activity change, negative = inhibition ([8]; Viability) -5.7%

CCCCc1oc2ccc(NS(C)(=O)=O)cc2c1C(=O)c1ccc(OCCCN(CCCC)CCCC)cc1
inactive: Potency [4] | Potency [6] | activity change, negative = inhibition ([8]; HiBiT) -10.2%
active: Potency [1] 13.2 µM and 4.73 µM | Potency [19] 20 µM

COC(=O)Nc1nc2ccc(S(=O)c3ccccc3)cc2[nH]1 (stereo not drawn)
inactive: Potency [11] | activity, negative = cell killing [18, 21] -15.1% | activity, negative = cell killing [18, 22] -1.35% | activity, negative = cell killing [18, 24] -3.75%
active: Potency [13] 3.55 µM | Potency [4] 2.82 µM | Potency [15] 1.58 µM | Potency [16] 3.98 µM | Potency [17] 1.58 µM

COC(=O)Nc1nc2ccc(Sc3ccccc3)cc2[nH]1
inactive: activity, negative = cell killing ([18]; at 20 µM (top of the series), tumour line C) -28.6%
active: Potency [1] 3.32 µM | Potency [13] 2.82 µM | Potency [14] 10 µM | Potency [15] 1.41 µM | Potency [16] 2.82 µM | Potency [17] 1.41 µM | Potency ([18]; tumour line A) 0.224 µM | Potency [19] 0.631 µM

CN1CCN(c2c(F)cc3c(=O)c(C(=O)O)cn(CCF)c3c2F)CC1
inactive: Potency [10] | Potency [11] | Potency [12] | Potency [13] | Potency [5] | Potency [6] | Potency [14] | Potency [15] | Potency [7] | Potency [16] | Potency [17] | activity, negative = cell killing [18, 21] -2.67% | activity, negative = cell killing [18, 22] -2.82% | activity, negative = cell killing [18, 23] -15.5% | activity, negative = cell killing [18, 24] -9.27% | Potency [19]

NNC(=O)c1ccncc1
inactive: Potency [9] | Potency [2] | Potency [3] | Potency [10] | Potency [11] | Potency [12] | Potency [13] | Potency [4] | Potency [5] | Potency [6] | Potency [14] | Potency [15] | Potency [7] | Potency [16] | Potency [17] | activity, negative = cell killing [18, 21] -4.35% | activity, negative = cell killing [18, 22] -4.61% | activity, negative = cell killing [18, 24] -1.87% | Potency [19]

CC1(C)[C@H](C(=O)O)N2C(=O)C[C@H]2S1(=O)=O
inactive: Potency [10] | Potency [11] | Potency [12] | Potency [13] | Potency [4] | Potency [5] | Potency [6] | Potency [14] | Potency [15] | Potency [7] | Potency [16] | Potency [17] | activity, negative = cell killing [18, 21] 1.79% | activity, negative = cell killing [18, 22] -3.83% | activity, negative = cell killing [18, 23] -4.41% | activity, negative = cell killing [18, 24] 9.89%

O=C(O)c1ccc(-n2nc(-c3ccccc3O)nc2-c2ccccc2O)cc1
active: Potency [3] 16.8 µM | Potency [15] 8.91 µM
inactive: Potency [11] | Potency [12] | Potency [4] | Potency [7]

COc1cc([C@@H]2c3cc4c(cc3[C@H](O)[C@H]3COC(=O)[C@H]23)OCO4)cc(OC)c1OC
47.3 nM (active) and inactive: Potency [3]
inactive: Potency [9] | Potency [11]
active: Potency [1] 0.0132 µM | Potency [4] 0.1 µM | Potency [14] 0.355 µM | Potency [16] 0.199 µM

CC(=O)[C@H]1CC[C@H]2[C@@H]3CCC4=CC(=O)CC[C@]4(C)[C@H]3CC[C@]12C
inactive: Potency [9] | activity, negative = cell killing [18, 21] -26.3% | Potency [19]
active: Potency ([18]; tumour line D) 12.6 µM

CCCc1nc(C)c2c(=O)[nH]c(-c3cc(S(=O)(=O)N4CCN(CC)CC4)ccc3OCC)nn12
active: Potency ([18]; tumour line A) 17.8 µM
inactive: Potency [10] | Potency [11] | Potency [12] | Potency [13] | Potency [5] | Potency [6] | Potency [14] | Potency [7] | Potency [16] | Potency [17] | activity, negative = cell killing [18, 21] -13% | activity, negative = cell killing [18, 22] -20.9% | activity, negative = cell killing [18, 24] -8.37% | Potency [19]
